From PubChem BioAssay (NCATS) come the findings set out here.

Records with an inconclusive call do not appear. Entries that show only a call come without a potency. Activity calls are given as the source filed them. Calls follow the shape of the dose curve; as a rule, active = well fitted curve in the direction sought with a large enough effect; inconclusive = small, poorly fitted or top-dose-only effect, or another doubt; inactive = no such curve, though single readings can be large; an effect the other way counts as inactive or inconclusive.

In assay [1] the target is Aldehyde dehydrogenase, mitochondrial (Homo sapiens) (UniProt P05091). Nature of the assay: qHTS for Inhibitors of the Aldehyde Dehydrogenase Family (ALDH2) Primary screen (AID 2061308). Also: nearly all actives have a fitted effect of over 55% in size. A general note: Quantitative high-throughput screening tests each substance at several concentrations.
Assay [2] has as its target Retinaldehyde dehydrogenase 3 (Homo sapiens) (UniProt P47895). Nature of the assay: qHTS for Inhibitors of the Aldehyde Dehydrogenase Family (ALDH1A3) Primary screen (AID 2061315).

For `COc1ccc(NS(=O)(=O)c2ccccc2)cc1NS(=O)(=O)c1ccccc1`, the Potency entry in assay [1] and in assay [2] was “inactive” in each case.

As for `CC(C)(C)OC(=O)N1CCC(C(=O)Nc2ccc([S+](=O)([O-])Nc3nccs3)cc2)CC1`, the Potency entry in assay [1] and in assay [2] was “inactive” in each case.

`CC(=O)Nc1sc2c(c1-c1ccc3[nH]ccc3c1)CCNC2`: the Potency result in assay [1] and in assay [2] was “inactive” throughout.

Turning to `COc1cccc(NC(=S)N2CCN(c3cc(Cl)cc(Cl)c3)CC2)n1`, the Potency entry in assay [1] and in assay [2] was “inactive” in each case.

Consider `C[C@@H]1[C@H](O)[C@@H]2OC(=O)C3=C2[C@H](CCC3)[C@@]12C[C@@H](c1ccoc1)OC2=O`, for which the Potency entry in assay [1] and in assay [2] was “inactive” in each case.

Regarding `Cc1cc(NS(=O)(=O)c2ccc(NC(=O)Cc3cccc(Cl)c3)cc2)no1`, the Potency entry in assay [1] and in assay [2] was “inactive” each time.

`FC(F)(F)c1ccccc1-c1nc(NCC#Cc2cccnc2)c2ccccc2n1`: the Potency entry in assay [1] and in assay [2] was “inactive” each time.

With `Cc1c[nH]c2nccc(Oc3c(F)cc(Nc4cc(Cl)nc(N)n4)cc3F)c12`, the Potency result in assay [1] and in assay [2] was “inactive” throughout.

As for `COc1ccc(-c2nnc3n2N=C(c2ccccc2OC)CS3)c(OC)c1`, the Potency entry in assay [1] and in assay [2] was “inactive” throughout.

Take `Cc1noc(C)c1-c1ccc2ncnc(NCc3ccc(Br)cc3)c2c1`: the Potency entry in assay [1] and in assay [2] was “inactive” throughout.

As for `COc1ccc(NC(=O)C(OC(=O)CNC(=O)c2ccccc2)c2ccccc2)c(C)c1` (stereo unspecified), the Potency entry in assay [1] and in assay [2] was “inactive” each time.

As for `C[C@@H]1CN(S(=O)(=O)c2ccc3c(c2)OCCO3)CCN1S(=O)(=O)c1c(F)cccc1F`, the Potency result in assay [1] and in assay [2] was “inactive” each time.

For `Cc1cc2c(s1)c1cnn(Cc3cccc(Br)c3)c(=O)c1n2C`, the Potency result in assay [1] and in assay [2] was “inactive” each time.

Consider `O=C(Cn1nc(-c2cccnc2)ccc1=O)NCCc1ccccc1`, for which the Potency result in assay [1] and in assay [2] was “inactive” in each case.

Take `Cc1cc(S(=O)(=O)Nc2cnccc2C(=O)Nc2nc(-c3ccccc3)cs2)c(C)o1`: the Potency entry in assay [1] and in assay [2] was “inactive” in each case.

Turning to `O=C(CCc1ccccc1)Nc1ccc(S(=O)(=O)Nc2nccs2)cc1`, the Potency result in assay [1] and in assay [2] was “inactive” throughout.

Consider `O=C(Nc1ncc(Cc2ccc(C(F)(F)F)cc2)s1)c1ccc(-c2ccccc2)o1`, for which the Potency entry in assay [1] and in assay [2] was “inactive” each time.

Regarding `COc1cc2c(s1)c1cnn(Cc3ccccc3F)c(=O)c1n2C`, the Potency result in assay [1] and in assay [2] was “inactive” each time.

For the compound `CCCn1c(C)nc2c(NCCCCN(CC)CC)nc(C)nc21`, the Potency result in assay [1] and in assay [2] was “inactive” throughout.

Take `COc1ccc(CSc2nc3ncc(Br)cc3[nH]2)cc1F`: the Potency entry in assay [1] and in assay [2] was “inactive” throughout.

With `c1nc(N2CCC(N3CCCC3)CC2)c2cc(-c3ccc4c(c3)OCO4)ccc2n1`, the Potency entry in assay [1] and in assay [2] was “inactive” throughout.

For `C=C1C(=O)OC2CC(C)C(CCC(C)O)=CCC12` (stereo unspecified), the Potency entry in assay [1] and in assay [2] was “inactive” in each case.

As to `C=CCc1cc(F)c(S(=O)(=O)N2CCN(S(=O)(=O)c3ccc4c(c3)OCCO4)CC2)cc1F`, the Potency result in assay [1] and in assay [2] was “inactive” in each case.

`Oc1ccc(CCc2ccccc2F)c2cccnc12`: the Potency result in assay [1] and in assay [2] was “inactive” each time.

Consider `Cc1cc(-c2nnc3n2CCCCC3)c(C)n1-c1ccccc1`, for which the Potency result in assay [1] and in assay [2] was “inactive” throughout.

On to `Cc1ccc(Cn2ncc3c4sc(C)cc4n(C)c3c2=O)cc1`, for which the Potency entry in assay [1] and in assay [2] was “inactive” throughout.

With `O=C(Nc1nnc(-c2ccco2)o1)c1ccc(C(F)(F)F)cc1`, the Potency entry in assay [1] and in assay [2] was “inactive” throughout.

As for `O=C(Nc1nc(-c2ccccc2)cs1)c1ccncc1NS(=O)(=O)c1ccc(-c2ccccc2)cc1`, the Potency entry in assay [1] and in assay [2] was “inactive” each time.

`Cc1cc(C)nc(NC(=S)N2CCN(c3nsc4ccccc34)CC2)c1`: the Potency result in assay [1] and in assay [2] was “inactive” each time.

For the compound `COC(=O)c1ccc(Nc2nc(-c3ccncc3)nc3ccccc23)cc1OC`, the Potency entry in assay [1] and in assay [2] was “inactive” throughout.

Regarding `Cc1ccc(OCCn2c(CCNC(=O)C3CCCCC3)nc3ccccc32)cc1`, the Potency entry in assay [1] and in assay [2] was “inactive” throughout.

Turning to `Cc1cc2c(s1)c1cnn(Cc3c(F)ccc(Cl)c3F)c(=O)c1n2C`, the Potency entry in assay [1] and in assay [2] was “inactive” in each case.

Take `COc1ccc(CN2C(=O)c3ccccc3NC2c2ccc(OC)c(COc3c(C)cc(NC(C)=O)cc3C)c2)cc1` (stereo unspecified): the Potency entry in assay [1] and in assay [2] was “inactive” each time.

As to `Cc1cccc(-n2cnc3cc(C(=O)N4CCCC(C(F)(F)F)C4)ccc32)c1` (stereo unspecified), the Potency entry in assay [1] and in assay [2] was “inactive” throughout.

For `O=C(Nc1ccc(-c2cccnc2)nc1)c1cccs1`, the Potency result in assay [1] and in assay [2] was “inactive” in each case.

Regarding `c1cncc(-c2ccc(CNc3nc(N4CCCC4)nc4ccccc34)cc2)c1`, the Potency entry in assay [1] and in assay [2] was “inactive” each time.

On to `CC(=O)Nc1sc2c(c1-c1ccc(F)cc1)CCNC2`, for which the Potency entry in assay [1] and in assay [2] was “inactive” throughout.

In the case of `Cc1nc(Nc2ccccc2)c2nc(-c3ccccc3)n(CCCN3CCCCC3C)c2n1` (stereo unspecified), the Potency entry in assay [1] and in assay [2] was “inactive” in each case.

As for `Cc1c(P(=S)(c2ccccc2)c2ccccc2)c2ccccc2n1Cc1ccccc1`, the Potency result in assay [1] and in assay [2] was “inactive” throughout.

As to `Fc1cc(Cl)cc(-c2ccc(CNc3nc(-c4ccccc4C(F)(F)F)nc4ccccc34)cc2)c1`, the Potency result in assay [1] and in assay [2] was “inactive” each time.

In the case of `CC(=O)Nc1ccc(CNc2ncnc3ccc(-c4c(C)noc4C)cc23)cc1`, the Potency result in assay [1] and in assay [2] was “inactive” each time.

With `C=C(C)C(=O)O[C@H]1C[C@@](C)(O)C2(O)CCC(C)(/C=C3/OC(=O)C(COC)=C31)O2` (stereo partly specified), the Potency entry in assay [1] and in assay [2] was “inactive” in each case.

For `Cc1cc(N[S+](=O)([O-])c2ccc(NC(=O)Cn3c(=O)oc4ccc(Cl)cc43)cc2)no1`, the Potency result in assay [1] and in assay [2] was “inactive” each time.
